# Experimental data taken from PubChem BioAssay (NCATS).
# Inconclusive results are not listed. Where a call stands in place of a potency, no number is given. Calls of active or inactive are those of the source. The call rests on the fitted dose curve; in most records, active means well fitted inhibition curve with a large enough effect; inconclusive means small, poorly fitted or top-dose-only effect; inactive means flat fitted curve, though single readings scatter.
# System: CP265
# Test: qHTS profiling for inhibitors of Plasmodium falciparum proliferation (AID 504749); further: nearly all actives have a fitted effect of over 60% in size
# Settings: P. falciparum in erythrocytes, SYBR Green DNA, 72 h; series mostly up to 28.7 µM
# Procedure, shortened: (§1)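 Infected RBCs, 0.3% parasitemia/2.5% Hct final; cpd 72 h, 37 C, 5% CO2; lysis buffer with saponin/triton/SYBR Green I, o/n RT dark; FI 485/535; norm. to artemisinin (0.29 uM) and DMSO.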
# Potency means the concentration at half of the fitted maximal effect.
row,Structure (SMILES),Potency
1,CCN(CC)CCOc1ccc(-c2nc3cc(Cl)ccc3s2)cc1,inactive
2,CC[C@@]1(O)C(=O)OCc2c1cc1n(c2=O)Cc2cc3c([N+](=O)[O-])cccc3nc2-1,7.94 µM (active)
3,CN=C(NC#N)Nc1ccc(C2=NNC(=O)C[C@@H]2C)cc1,inactive
4,CCCCCC(CC)COC(=O)CC(C(=O)OCC(CC)CCCC)S(=O)(=O)O (centres undefined),inactive
5,C=C1C(=CC=C2CCC[C@@]3(C)[C@@H]2CC[C@H]3[C@H](C)CCCC(C)C)C[C@@H](O)C[C@@H]1O,11.2 µM (active)
6,Cc1cn([C@H]2C[C@H](O)[C@@H](CO)O2)c(=O)[nH]c1=O,inactive
7,O=CCCCC=O,inactive
8,O=C(O)c1cc(=O)c2c3nc4ccccc4oc-3cc(=O)c2[nH]1,inactive
9,CCOC(=O)C1=C(C)NC(C)=C(C(=O)OCC)C1c1ccccc1C=CC(=O)OC(C)(C)C,10 µM (active)
10,CCCCC(=O)O[C@]1(C(=O)CO)[C@H](C)C[C@H]2[C@@H]3CCC4=CC(=O)C=C[C@]4(C)[C@@]3(F)[C@@H](O)C[C@@]21C,inactive
11,Clc1cc(Cl)c(OCC#CI)cc1Cl,10 µM (active)
12,CN1C(=O)CN2CCc3ccccc3C2c2cc(Cl)ccc21 (centres undefined),inactive
13,COC(=O)C1=C(C#N)NC(C)=C(C(=O)OC(C)C)C1c1cccc([N+](=O)[O-])c1 (centres undefined),10 µM (active)
14,CC(C)N=c1cc2n(-c3ccc(Cl)cc3)c3ccccc3nc-2cc1Nc1ccc(Cl)cc1,inactive
15,CCOC(=O)C1=CC2(CC)CCCN3CCc4c(n1c1ccccc41)C32 (centres undefined),11.2 µM (active)
16,CC1=C(/C=C/C(C)=C/C=C/C(C)=C/C=C/C=C(C)/C=C/C=C(C)/C=C/C2=C(C)C(=O)CCC2(C)C)C(C)(C)CCC1=O,inactive
17,COC(=O)[C@H]1[C@H]2CC3c4[nH]c5ccccc5c4CCN3C[C@@H]2CC[C@@H]1O (some centres undefined),inactive

# System: CP266
# Test: as above
# Settings: P. falciparum in erythrocytes, SYBR Green DNA, 72 h; series mostly up to 28.7 µM
# Procedure, shortened: as §1
row,Structure (SMILES),Potency
1,CCN(CC)CCOc1ccc(-c2nc3cc(Cl)ccc3s2)cc1,inactive
2,C=C1C(=CC=C2CCC[C@@]3(C)[C@@H]2CC[C@H]3[C@H](C)CCCC(C)C)C[C@@H](O)C[C@@H]1O,inactive
3,Cc1cn([C@H]2C[C@H](O)[C@@H](CO)O2)c(=O)[nH]c1=O,inactive
4,O=CCCCC=O,inactive
5,CC(C)=O,inactive
6,O=C(O)c1cc(=O)c2c3nc4ccccc4oc-3cc(=O)c2[nH]1,inactive
7,CCCCC(=O)O[C@]1(C(=O)CO)[C@H](C)C[C@H]2[C@@H]3CCC4=CC(=O)C=C[C@]4(C)[C@@]3(F)[C@@H](O)C[C@@]21C,inactive
8,CN1C(=O)CN2CCc3ccccc3C2c2cc(Cl)ccc21 (centres undefined),inactive
9,C#C[C@]1(O)CC[C@H]2[C@@H]3CCC4=CCCC[C@@H]4[C@H]3C(=C)C[C@@]21CC,inactive
10,CC1=C(/C=C/C(C)=C/C=C/C(C)=C/CO)C(C)(C)CCC1,inactive
11,CC1=C(/C=C/C(C)=C/C=C/C(C)=C/C=C/C=C(C)/C=C/C=C(C)/C=C/C2=C(C)C(=O)CCC2(C)C)C(C)(C)CCC1=O,inactive
12,CCCCC(CC)COC(=O)CC(C(=O)OCC(CC)CCCC)S(=O)(=O)O (centres undefined),inactive

# System: CP268
# Test: as above
# Settings: P. falciparum in erythrocytes, SYBR Green DNA, 72 h; series mostly up to 28.7 µM
# Procedure, shortened: as §1
row,Structure (SMILES),Potency
1,C=C1C(=CC=C2CCC[C@@]3(C)[C@@H]2CC[C@H]3[C@H](C)CCCC(C)C)C[C@@H](O)C[C@@H]1O,inactive
2,Cc1cn([C@H]2C[C@H](O)[C@@H](CO)O2)c(=O)[nH]c1=O,inactive
3,O=CCCCC=O,inactive
4,O=C(O)c1cc(=O)c2c3nc4ccccc4oc-3cc(=O)c2[nH]1,inactive
5,COc1cc(-c2ccc(-[n+]3nc(-c4ccccc4)nn3-c3ccc([N+](=O)[O-])cc3)c(OC)c2)ccc1-[n+]1nc(-c2ccccc2)nn1-c1ccc([N+](=O)[O-])cc1,16.9 µM (active)
6,CCCCC(=O)O[C@]1(C(=O)CO)[C@H](C)C[C@H]2[C@@H]3CCC4=CC(=O)C=C[C@]4(C)[C@@]3(F)[C@@H](O)C[C@@]21C,inactive
7,CN1C(=O)CN2CCc3ccccc3C2c2cc(Cl)ccc21 (centres undefined),inactive
8,CC(C)N=c1cc2n(-c3ccc(Cl)cc3)c3ccccc3nc-2cc1Nc1ccc(Cl)cc1,inactive
9,CC1=C(/C=C/C(C)=C/C=C/C(C)=C/CO)C(C)(C)CCC1,inactive
10,O=C(Nc1ccc(Br)cc1)c1cc(Br)c(Br)s1,12 µM (active)
11,CC1=C(/C=C/C(C)=C/C=C/C(C)=C/C=C/C=C(C)/C=C/C=C(C)/C=C/C2=C(C)C(=O)CCC2(C)C)C(C)(C)CCC1=O,inactive
12,CCCCC(CC)COC(=O)CC(C(=O)OCC(CC)CCCC)S(=O)(=O)O (centres undefined),inactive
13,O=S(=O)(O)c1cc(O)c2c(N=Nc3ccc(Nc4ccccc4)c4c(S(=O)(=O)O)cccc34)cc(S(=O)(=O)O)cc2c1,inactive

# System: CP269
# Test: as above
# Settings: P. falciparum in erythrocytes, SYBR Green DNA, 72 h; series mostly up to 28.7 µM
# Procedure, shortened: as §1
row,Structure (SMILES),Potency
1,CCN(CC)CCOc1ccc(-c2nc3cc(Cl)ccc3s2)cc1,inactive
2,CC[C@@]1(O)C(=O)OCc2c1cc1n(c2=O)Cc2cc3c([N+](=O)[O-])cccc3nc2-1,10.7 µM (active)
3,C=C1C(=CC=C2CCC[C@@]3(C)[C@@H]2CC[C@H]3[C@H](C)CCCC(C)C)C[C@@H](O)C[C@@H]1O,inactive
4,Cc1cn([C@H]2C[C@H](O)[C@@H](CO)O2)c(=O)[nH]c1=O,inactive
5,CN(C)CCCN1c2ccccc2C(C)(C)c2ccccc21,inactive
6,O=CCCCC=O,inactive
7,CC(C)=O,inactive
8,O=C(O)c1cc(=O)c2c3nc4ccccc4oc-3cc(=O)c2[nH]1,inactive
9,CCOC(=O)C1=C(C)NC(C)=C(C(=O)OCC)C1c1ccccc1C=CC(=O)OC(C)(C)C,15.1 µM (active)
10,CCCCC(=O)O[C@]1(C(=O)CO)[C@H](C)C[C@H]2[C@@H]3CCC4=CC(=O)C=C[C@]4(C)[C@@]3(F)[C@@H](O)C[C@@]21C,inactive
11,CN1C(=O)CN2CCc3ccccc3C2c2cc(Cl)ccc21 (centres undefined),inactive
12,C#C[C@]1(O)CC[C@H]2[C@@H]3CCC4=CCCC[C@@H]4[C@H]3C(=C)C[C@@]21CC,inactive
13,COC(=O)C1=C(C#N)NC(C)=C(C(=O)OC(C)C)C1c1cccc([N+](=O)[O-])c1 (centres undefined),13.5 µM (active)
14,CC(C)N=c1cc2n(-c3ccc(Cl)cc3)c3ccccc3nc-2cc1Nc1ccc(Cl)cc1,inactive
15,NC1C2CN(c3nc4c(cc3F)c(=O)c(C(=O)O)cn4-c3ccc(F)cc3F)CC12 (centres undefined),6.75 µM (active)
16,CC1=C(/C=C/C(C)=C/C=C/C(C)=C/C=C/C=C(C)/C=C/C=C(C)/C=C/C2=C(C)C(=O)CCC2(C)C)C(C)(C)CCC1=O,inactive
17,CCCCC(CC)COC(=O)CC(C(=O)OCC(CC)CCCC)S(=O)(=O)O (centres undefined),inactive
